Records with an inconclusive call do not appear. Active and inactive are the calls of the source. How the source made its calls: active means hit-call score of the fitted dose curve at least 0.9, where 1 is the maximum; inconclusive means response in the unintended direction; inactive means score below 0.9.
biological target: Oxysterols receptor LXR-beta (Homo sapiens) (UniProt P55055); assay: ATG_LXRb_TRANS: Attagene TRANS-FACTORIAL HepG2 Assay for human Liver X Receptor beta (LXRb) (AID 2282981); conditions: HepG2 Attagene TRANS GAL4-LXRb reporter, mRNA
Procedure: ATG_TRANS is a cell-based, multiplexed-readout assay that uses HepG2, a human liver cell line, with measurements taken at 24 hours after chemical dosing in a 24-well plate.ATG_LXRb_TRANS is one of 30 assay component(s) measured or calculated from the ATG_TRANS assay. It is designed to make measurements of mRNA induction, a form of inducible reporter, as detected with fluorescence intensity signals by Reverse transcription polymerase chain reaction (RT-PCR) and Capillary electrophoresis technology.Data from the assay component ATG_LXRb_TRANS was analyzed into 1 assay endpoint. This assay endpoint, ATG_LXRb_TRANS, was analyzed in the positive analysis fitting direction relative to DMSO as the negative control and baseline of activity. Using a type of inducible reporter, measures of mRNA for gain-of-signal activity can be used to understand the reporter gene at the transcription factor-level as they relate to the gene NR1H2. Furthermore, this assay endpoint can be referred to as a primary readout, because this assay has produced multiple assay endpoints where this one serves a reporter gene function. To generalize the intended target to other relatable targets, this assay endpoint is annotated to the nuclear receptor intended target family, where the subfamily is non-steroidal.
Human liver HepG2 cells are transiently transfected with multiple reporter transcription units (MRTUs) in 6-well plates using FuGene 6 reagent (Roche; 3 ml FuGene/1 mg DNA). The MRTU constructs are regulated by a cis-regulating element (promoter). […] A major difference between the CIS and TRANS system is that in CIS activities of endogenous TFs are measured, whereas the TRANS assay evaluates changes in activities of exogenous, chimeric NR-Gal4 proteins. […] At the end of 24 hour incubation, total RNA was isolated using TriZol reagent (Invitrogen). The isolated RNA is then reverse-transcribed using oligo(dT) primer and Mo-MLV reverse transcriptase (Invitrogen) with DNAse I (Ambion) treatment for 30 min. The one-tenth of the produced cDNA was amplified by PCR using Taq DNA polymerase (Invitrogen) and two reporter sequence-specific primers. The PCR products were fluorescently labeled by primer extension with 6-arboxyfluorescein (6-FAM) 5'-labeled reporter sequence-specific primer (2 min at 95 C, 20 s at 68 C and 10 min at 72 C) and these products were digested with 5U of HpaI (New England Biolabs) for 2h at 37 C. The fragments were purified using Qiaquick PCR columns (Qiagen), analyzed on an ABI 3130xL genetic analyzer (Applied Biosystems) with peak positions identified by using a set of X-rhodamine (ROX)-labeled MapMarker1000 molecular weight standards (BioVentures). The raw capillary electrophoresis data was processed using Attagraph software (Attagene).

Oxysterols receptor LXR-beta (Homo sapiens), sequence (P55055 whole entry, looked up, the tested form may be a part): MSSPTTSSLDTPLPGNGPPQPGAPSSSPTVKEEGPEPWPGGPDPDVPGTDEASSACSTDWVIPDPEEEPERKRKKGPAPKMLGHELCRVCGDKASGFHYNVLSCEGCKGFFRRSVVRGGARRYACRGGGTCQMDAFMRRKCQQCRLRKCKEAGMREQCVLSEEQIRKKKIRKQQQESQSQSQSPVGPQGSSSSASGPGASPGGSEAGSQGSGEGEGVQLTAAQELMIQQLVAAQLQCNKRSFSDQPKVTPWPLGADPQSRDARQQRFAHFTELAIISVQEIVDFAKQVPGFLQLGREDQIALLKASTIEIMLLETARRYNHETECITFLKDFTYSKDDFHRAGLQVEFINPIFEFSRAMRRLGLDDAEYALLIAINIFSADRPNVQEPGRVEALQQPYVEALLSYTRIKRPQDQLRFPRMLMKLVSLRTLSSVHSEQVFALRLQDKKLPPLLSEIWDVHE

Row | SMILES | outcome | AC50
1 | CCO[Si](CCC(F)(F)C(F)(F)C(F)(F)C(F)(F)C(F)(F)C(F)(F)F)(OCC)OCC | inactive | 
3 | CC/C=C\CCOC(=O)c1ccccc1 | inactive | 
4 | Cc1cc(C)cc(O)c1 | inactive | 
5 | C=CC(=O)OCC(F)(F)C(F)(F)C(F)(F)C(F)(F)C(F)(F)C(F)(F)C(F)(F)F | inactive | 
6 | OCC(F)(F)C(F)(F)C(F)(F)C(F)(F)C(F)(F)C(F)(F)F | inactive | 
7 | CCC(=O)OCCc1ccccc1 | inactive | 
8 | C#C[C@]1(O)CC[C@H]2[C@@H]3CCc4cc(OC)ccc4[C@H]3CC[C@@]21C | inactive | 
9 | FC(F)(Br)C(F)(F)C(F)(F)C(F)(F)C(F)(F)C(F)(F)Br | inactive | 
10 | CCCCCCCCC(F)(F)C(F)(F)C(F)(F)C(F)(F)C(F)(F)C(F)(F)F | inactive | 
11 | CC(C)(C)c1ccc(OC2CCCCC2O)cc1 (stereo not given) | inactive | 
12 | FC1CC(F)(F)C(F)(F)C1(F)F (stereo not given) | inactive | 
13 | C=CC(F)(F)C(F)(F)C(F)(F)C(F)(F)C(F)(F)C(F)(F)C(F)(F)C(F)(F)C=C | inactive | 
14 | OCCCC(F)(F)C(F)(F)C(F)(F)F | inactive | 
15 | FC(F)(F)C(F)(F)C(F)(F)C(F)(F)C(F)(F)CCI | inactive | 
16 | c1ccc(-c2ccccc2-c2ccccc2)cc1 | inactive | 
18 | O=C(CC(=O)C(F)(F)C(F)(F)F)C(F)(F)F | inactive | 
19 | O=C(O)C(F)(OC(F)(F)C(F)(OC(F)(F)C(F)(OC(F)(F)C(F)(F)C(F)(F)F)C(F)(F)F)C(F)(F)F)C(F)(F)F (stereo not given) | inactive | 
20 | O=C(O)C(F)(F)C(F)(F)OC(F)(F)F | inactive | 

Row | SMILES | outcome | AC50
21 | CCCCCCCCCCCCCCCC[N+](C)(C)Cc1ccccc1 | inactive | 
22 | C=C(C)C(=O)OCCC(F)(F)C(F)(F)C(F)(F)C(F)(F)C(F)(C(F)(F)F)C(F)(F)F | inactive | 
23 | Oc1ccc(Nc2ccccc2)cc1 | inactive | 
24 | O=S(=O)(OCC(F)F)C(F)(F)F | inactive | 
25 | CN(C)Cc1ccccc1O | inactive | 
26 | CC(C)(C)C(=O)CC(=O)C(F)(F)C(F)(F)C(F)(F)F | inactive | 
27 | CC(=O)Nc1ccc(N=Nc2cc(C)ccc2O)cc1 | inactive | 
28 | CCCCCCC(C)OC(=O)CCCCC(=O)OC(C)CCCCCC (stereo not given) | inactive | 
29 | FC(F)(F)C(F)(F)CNCC(F)(F)C(F)(F)F | inactive | 
30 | CCN(Cc1cccc(S(=O)(=O)O)c1)c1ccc(C(=C2C=CC(=[N+](CC)Cc3cccc(S(=O)(=O)O)c3)C=C2)c2ccc(O)cc2S(=O)(=O)[O-])cc1 | inactive | 
31 | O=C(O)C(F)(F)C(F)(F)C(F)(F)C(F)(F)C(F)(F)C(F)(F)C(F)(F)C(F)(F)C(F)(F)C(F)F |  | 78 µM (active)
33 | O=C(O)C(F)(F)C(F)(F)F | inactive | 
34 | FC(F)(F)C(F)(F)C(F)(F)C(F)(F)C(F)(F)C(F)(F)C(F)(F)C(F)(F)F | inactive | 
35 | O=C(O)C(F)(F)C(F)(F)C(F)(F)C(F)(F)C(F)(F)C(F)(F)C(F)(F)C(F)(F)C(F)(F)C(F)(F)C(F)(F)C(F)(F)C(F)(F)F | inactive | 
36 | O=C(O)C(F)(OC(F)(F)C(F)(OC(F)(F)C(F)(F)C(F)(F)F)C(F)(F)F)C(F)(F)F (stereo not given) | inactive | 
37 | O=P(O)(O)OCCC(F)(F)C(F)(F)C(F)(F)C(F)(F)C(F)(F)C(F)(F)F | inactive | 
38 | O=S(=O)(OCCOC(F)(F)F)C(F)(F)F | inactive | 
39 | [Co] | inactive | 
40 | CCN(CC)c1ccc2c(C)cc(=O)oc2c1 | inactive | 

— PubChem BioAssay (EPA / NIEHS)
